We go through 40 compounds from PubChem BioAssay (Tox21).

Structures are written as SMILES. Inconclusive results are not listed. Entries that show only a call come without a potency. Activity calls are given as the source filed them. The call rests on the fitted dose curve; in most records, active means well fitted activation curve with a large enough effect in the repeat runs; inconclusive means weak or mixed curves; inactive means flat fitted curve, though single readings scatter.

The nature of this assay: A CellTox Green Cytotoxicity Assay to monitor cytotoxicity in HEK293 cells - 16 hour (AID 1224888). Further: nearly all actives have a fitted effect of over 35% in size. Particulars: CellTox Green fluorescence; series mostly up to 76.8 µM. The source says: National Center for Advancing Translational Sciences [NCATS]
NIH Chemical Genomics Center [NCGC]
U.S. Environmental Protection Agency [EPA]
National Institutes of Environmental Health Sciences [NIEHS]
National Toxicology Program [NTP]
Cell-based models are critical for drug discovery. Determining the natural cytotoxic effects resulting from test compounds is an essential research activity. A CellTox Green Cytotoxicity Assay to monitor cytotoxicity in real time of continues cell culture during 40 hours of the compound treatment was used to screen Tox21 10K library compounds in Hek293 cells. CellTox Green Cytotoxicity Assay is a nonlytic, homogeneous, biofluorescent method to measure cytotoxicity in cell culture after experimental manipulation. The assay system uses a proprietary asymmetric cyanine dye that is excluded from viable cells but preferentially stains the dead cell's DNA. […] Viable cells produce no appreciable increases in fluorescence. Therefore, the fluorescence signal produced by the binding interaction with dead cell DNA is proportional to cytotoxicity.
The mixture of Hek293 cell suspension and reagents were dispensed at 600cells/6 ul/well in 1536-well tissue culture treated black solid bottom plates using a Multidrop dispenser. After the assay plates were incubated at a 37 C/5% CO2 incubator for 5 hours, 23 nL of compounds dissolved in DMSO, positive and negative controls was transferred to the assay plate by a pintool work station. The plates were incubated at 37 C for 40 hours. The fluorescence intensity were measured at 0h, 8h, 16h, 24h, 32h and 40h time points using ViewLux plate reader during compound treatment.
Consider `ClC(Br)Br`, for which the Potency entry is “inactive”. In the case of `CCOC(=O)NC(=S)Nc1ccccc1NC(=S)NC(=O)OCC` it was “inactive”; in that of `c1coc(-c2nc3ccccc3[nH]2)c1`, “inactive”. In the case of `O=C(CCN1CC1)OCC(CO)(COC(=O)CCN1CC1)COC(=O)CCN1CC1` it was “inactive”; in that of `CCC(Cl)[N+](=O)[O-]` (stereo not given), “inactive”; in that of `CC1CCC(=O)O1` (stereo not given), “inactive”. The value for `CCOP(=S)(OCC)Oc1nc(Cl)n(C(C)C)n1` was “inactive”; that for `O=C1OC(=O)C2C1C1(Cl)C(Cl)=C(Cl)C2(Cl)C1(Cl)Cl` (stereo not given) was “inactive”.

Regarding `COC(C)(C)C`, the Potency entry is “inactive”.

Turning to `Cc1coc2c1CCC(C)C2` (stereo not given), the Potency entry is “inactive”.

As to `COC(=O)c1ccccc1S(=O)(=O)NC(=O)N(C)c1nc(C)nc(OC)n1`, the Potency result is “inactive”.

On to `C[C@]1(O)CC[C@H]2[C@@H]3CCC4=CC(=O)CC[C@]4(C)[C@@]3(F)[C@@H](O)C[C@@]21C`, for which the Potency result is “inactive”. Consider `COc1cc(OC)nc(Oc2cccc(Oc3nc(OC)cc(OC)n3)c2C(=O)O)n1`, for which the Potency entry is “inactive”. In the case of `CC(=O)C(Cl)Cl`, the Potency entry was “inactive”. As to `Cc1ncc(CNC(=O)N(CCCl)N=O)c(N)n1`, the Potency result was “inactive”. The value for `Nc1c(Br)cc([N+](=O)[O-])cc1[N+](=O)[O-]` was “inactive”; that for `N#Cc1c(Cl)cccc1Cl` was “inactive”; that for `CCCSP(=S)(OCC)Oc1ccc(Cl)cc1Cl` (stereo not given) was “inactive”. Regarding `Fc1ccc(C2(Cn3cncn3)OC2c2ccccc2Cl)cc1` (stereo not given), the Potency result is “inactive”. The value for `CN/C(=N\[N+](=O)[O-])NCC1CCOC1` (stereo not given) was “inactive”; that for `O=[N+]([O-])c1ccc(CBr)cc1` was “inactive”. For the compound `O=CNC(N1CCN(C(NC=O)C(Cl)(Cl)Cl)CC1)C(Cl)(Cl)Cl` (stereo not given), the Potency result was “inactive”.

Turning to `CN1CCN(C(=O)O[C@H]2c3nccnc3C(=O)N2c2ccc(Cl)cn2)CC1`, the Potency entry is “inactive”.

On to `Clc1cccc(N2CCNCC2)c1`, for which the Potency result was “inactive”. Consider `ClCCCN1CCN(c2cccc(Cl)c2)CC1`, for which the Potency entry was “inactive”. The value for `N#CCCC#N` was “inactive”. The value for `ClC(Cl)C(Cl)Cl` was “inactive”. In the case of `c1ccc(N2CCNCC2)cc1` it was “inactive”; in that of `CC(C)CP(=S)(S)CC(C)C`, “inactive”; in that of `CCOP(=S)(OCC)SCSc1ccc(Cl)cc1`, “inactive”.

Take `CCC(C)n1c(=O)[nH]c(C)c(Br)c1=O` (stereo not given): the Potency entry is “inactive”. The value for `C[C@@H]1CN(C2CCC(C#N)(c3ccc(F)cc3)CC2)CC[C@]1(C(=O)O)c1ccccc1` (stereo not given in full) was “inactive”.

On to `O=[N+]([O-])c1cccc(O)c1`, for which the Potency result was “inactive”. In the case of `CC1CCCCC1NC(=O)Nc1ccccc1` (stereo not given) it was “inactive”. Regarding `COC(=O)C1=CCCN(C)C1`, the Potency result was “inactive”.

Regarding `CC(C)NCC(O)c1ccc(N)c(C#N)c1` (stereo not given), the Potency entry is “inactive”.

`CNC(=O)N(C)c1nc2ccccc2s1`: the Potency result was “inactive”.

With `CCOC(=O)N(C)C(=O)CSP(=S)(OCC)OCC`, the Potency result is “inactive”. On to `CNC(=O)O/N=C(\C)SC`, for which the Potency result was “inactive”. The value for `O=S(=O)(O)C(F)(F)C(F)(F)C(F)(F)C(F)(F)C(F)(F)C(F)(F)F` was “inactive”.
